# Reference: PubChem BioAssay AID651558 (National Center for Advancing Translational Sciences (NCATS), 2012)
# The whole screen tested about 1,200 compounds, of which about 480 (40%) were called active. About 29% were inconclusive and are not listed. The list shows a part of the results. A number with no mark means an inactive call. Calls follow the shape of the dose curve; as a rule, active = well fitted inhibition curve with a large enough effect; inconclusive = small, poorly fitted or top-dose-only effect; inactive = no such curve, though single readings can be large or run the other way.
# Assay: qHTS Assay to Find Inhibitors of Chronic Active B-Cell Receptor Signaling: Hit Validation in Primary Screen; also: nearly all actives have a fitted effect of over 75% in size
# Settings: ABC-DLBCL IkB-luc/CBR ratio luminescence, 4 h; series mostly up to 46.1 µM; activity change, negative = inhibition: at the top concentration
# How it was run: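 TMD8 ABC-DLBCL cells carrying doxycycline-inducible IkBa-green luciferase fusion and free red luciferase, 0.5% FBS, dosed 46 uM–3 nM with doxycycline for 4 h at 37C. Green/red luminescence ratio normalized to basal and 10 uM MG-132.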
# % is scaled to controls: 0 for no effect and ±100 for the full control effect; potency is read from the fitted curve at half-maximal effect.
SMILES,"activity change, negative = inhibition [%]",Potency
O=Cc1ccc(O)c2ncccc12,-2.92,–
Cc1[nH]n(C(N)=S)c(=O)c1N=Nc1ccc2ccccc2c1,-7.55,–
COc1ccc(CCCC(=O)N/N=C/c2cccc(OC)c2O)cc1C,-3.33,–
CCOc1ccc2nc(NS(=O)(=O)Cc3ccccc3)sc2c1,59.6,–
CCC1=Nc2cc(C(=O)NCc3ccccc3Cl)ccc2Sc2ccc(C)cc21,–,4.61 µM (active)
Oc1[nH]c2ccc(Br)cc2c1N=NC(=S)Nc1ccc(F)cc1,6.69,–
CCOc1ccc(C(=O)NC(=S)Nc2cccc(S(=O)(=O)NC3=NCCC3)c2)cc1,–,18.4 µM (active)
COc1cccc(N2CC(O)=C(c3nc4ccccc4s3)C2=N)c1,–,23.1 µM (active)
COC(=O)CCC(=O)NC(=S)Nc1sc(C)c(C)c1C(N)=O,–,4.61 µM (active)
CCn1c2ccccc2c2cc(NC(=O)c3cc(OC)c(OC)c(OC)c3)ccc21,–,0.731 µM (active)
Cc1cc(C)n(-c2nc3ccccc3c(=O)n2OCC#N)n1,–,23.1 µM (active)
CCOC(=O)COc1cccc2c(=O)n(CC(=O)NCc3ccc(F)cc3)ccc12,–,3.26 µM (active)
CCN1C(=O)c2cccc3c(S(=O)(=O)Nc4nc(C)cs4)ccc1c23,–,3.66 µM (active)
COc1cccc(C2NC(=S)NC(C)=C2C(=O)c2ccccc2)c1OC (stereo not drawn),–,16.4 µM (active)
N#Cc1c(NC(=O)/C=C/c2ccco2)sc2c1CCCC2,–,1.3 µM (active)
COc1ccc(N2C(=O)CS/C2=N\C(=S)Nc2ccccc2)cc1,0.626,–
COCCCNC(=O)C(=O)Nc1ccc2c(c1)N(S(=O)(=O)c1cccs1)CCC2,–,16.4 µM (active)
CCCC(C)NC(=O)c1ccc(C2SCC(=O)N2Cc2ccco2)cc1 (stereo not drawn),-16.5,–
COc1ccc(S(=O)(=O)Nc2ccc3c(c2)n(C)c(=O)n3C)cc1F,40.4,–
CSc1nc(N(C)NC(=O)c2ccc(Cl)cc2)c2ccccc2n1,37.4,–
COc1ccccc1CNC(=O)CSc1ccc(C)cc1,-23.7,–

SMILES,"activity change, negative = inhibition [%]",Potency
COc1ccc(CN(C)C(=O)Cn2cnc3c(NCc4ccccc4)ncnc32)cc1OC,-11.9,–
CC1=CC(C)(C)N(S(=O)(=O)c2ccc(C)cc2)c2ccccc21,–,14.6 µM (active)
CCc1ccc(/C=N/NC(=O)c2cc(C3CC3)nc3ccccc23)s1,–,16.4 µM (active)
C(=N\Nc1nc2ccccc2s1)/c1ccccn1,–,14.6 µM (active)
Nc1ccc(C(=O)n2c3ccccc3c3ccccc32)cc1,–,13 µM (active)
O=C(Nc1nc2ccc(F)cc2s1)c1ccccn1,–,1.46 µM (active)
COc1ccc(C(=O)c2cc([N+](=O)[O-])ccc2N2CCOCC2)cc1,–,2.06 µM (active)
CCCC1=Nc2cc(C(=O)NCCCOC(C)C)ccc2Sc2ccccc21,–,20.6 µM (active)
COc1ccc(S(=O)(=O)Nc2cc3c(C(C)=O)c(C)oc3c3ccccc23)cc1,–,2.06 µM (active)
O=S1(=O)N=C(Nc2nc3c(s2)CCCC3)c2ccccc21,–,7.31 µM (active)
Cc1noc(C)c1COc1ccc(CC(=O)NCc2ccccc2)cc1,–,14.6 µM (active)
Cc1ccc(C)c(NS(=O)(=O)c2ccc(-c3cnc(C4CC4)o3)cc2)c1,–,1.03 µM (active)
COc1ccccc1-c1cc(C(=O)Nc2cccnc2)no1,154,–
CCOc1ccc(S(=O)(=O)NCc2ccccn2)cc1NC(=O)c1ccccc1F,–,8.2 µM (active)
COc1ccc(C2CC(=O)Oc3cc(OC)c(OC)c(OC)c32)cc1 (stereo not drawn),-19.3,–
CN(C)NC(=S)NC(=O)C12CC3CC(CC(C3)C1)C2,-2.28,–
CNC(=S)N/N=C(\C)c1ccc(Cl)c(Cl)c1,-22,–
COc1ccc(NC(=O)/C(C#N)=C\c2cc(C)n(-c3ccc4c(c3)OCO4)c2C)cc1,–,2.31 µM (active)
Cc1ccccc1C(=O)Oc1ccc2ccc(O)cc2c1,-6.71,–
COc1ccc(/C=C/C(=O)c2cc(F)ccc2OC(=O)c2ccccc2OC)cc1OC,–,1.3 µM (active)
O=S1(=O)C=C(Sc2nc3cc(Cl)ccc3o2)c2ccccc21,–,16.4 µM (active)

SMILES,"activity change, negative = inhibition [%]",Potency
COc1ccc(C2=NN(C(C)=O)C(c3cccs3)C2)cc1OC (stereo not drawn),31.9,–
O=C1N/C(=N/N=C/c2ccccc2O)SC1Cc1ccc(F)cc1 (stereo not drawn),–,9.2 µM (active)
CC1=Nc2cc(C(=O)NC3CCCC3)ccc2Sc2ccc(Cl)cc21,–,2.59 µM (active)
COc1ccc(Nc2nc(-c3c(C)nc4ncccn34)cs2)cc1,–,2.31 µM (active)
CCOC(=O)c1[nH]c(C)c(C(=O)N2CCc3ccccc32)c1C,–,4.61 µM (active)
COc1ccc(C2CC(c3ccncc3)=NN2c2ccc(S(N)(=O)=O)cc2)cc1 (stereo not drawn),112,–
COc1ccc(CN2C[C@H]3CCCN3c3cc(Br)ccc3S2(=O)=O)cc1,–,6.51 µM (active)
CCn1ncc(C2=NOC(C(=O)NCc3ccc(Cl)cc3)C2)c1C (stereo not drawn),–,8.2 µM (active)
CCC1=Nc2cc(C(=O)NCc3ccco3)ccc2Sc2ccc(C)cc21,–,1.16 µM (active)
CCCCC(=O)NC(=S)Nc1nnn(CCC)n1,35.1,–
Cc1ccsc1/C=C/C1=NCCCN1C,-7.76,–
COc1ccc(/C=N/NC(=O)c2[nH]c3ccc(C)cc3c2-c2ccccc2)c(C(=O)O)c1OC,11.9,–
COc1ccc(Nc2cc3n(c(=O)n2)CCc2cc(OC)c(OC)cc2-3)c(C)c1,–,5.17 µM (active)
COc1ccc(/C=N/NC(=O)c2cc3c(OC)ccc(OC)c3[nH]2)cc1O,–,2.31 µM (active)
Cc1ccccc1C1=NC(C(F)(F)F)(C(F)(F)F)c2c(n(C)c(=O)n(C)c2=O)N1,-19.6,–
O=C(COc1ccc(C(=O)c2ccccc2)cc1)NCc1ccc(F)cc1,–,4.61 µM (active)
C=CCn1c(SC2CCOC2=O)nc2sc(C)c(C)c2c1=O (stereo not drawn),-15.6,–
CCOc1ccc(S(=O)(=O)N2c3ccccc3CC2C)cc1 (stereo not drawn),–,14.6 µM (active)
S=c1[nH]cnc2sc(-c3ccccc3)cc12,-6.35,–
Cc1cccc(NC(=S)N=Nc2c(O)n(C)c3ccc(S(=O)(=O)N4CCOCC4)cc23)c1,-17.4,–
O=c1cnnc(N/N=C/C2CC=CCC2)[nH]1 (stereo not drawn),-5.08,–
